Experimental data taken from the supplement of paper PMC7156485.
± gives the standard deviation of the averaged measurements.

What was measured:
Details in all cases: concentration: 10 µM; 24 h
HCC1569 [1] = experiment: cell number relative to DMSO (% of DMSO); higher = more cells (less growth inhibition / toxicity)
Summary of the method: (§1)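 HCC1569 and TDF cells were seeded at 800 per well in 384-well plates in RPMI with 10% FBS and treated with compounds at 10 µM for 24 h at 37 °C, in triplicate. After fixation in 3.7% formaldehyde, cells were stained with a rabbit anti-H1.0 antibody, an AlexaFluor 647 secondary and DAPI, and six fields per well were imaged at ×10. H1.0 nuclear intensity or cell number is given as percent of the plate control, using the median of replicates, with HCC1569 values smoothed for positional effects.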

TDF [2] = experiment: as above
Summary of the method: as §1

TDF [3] = experiment: H1.0 immunofluorescence intensity relative to DMSO (% of DMSO); higher = stronger H1.0 induction, active = 120 or more
Summary of the method: as §1

HCC1569 [4] = experiment: H1.0 immunofluorescence intensity relative to DMSO (% of DMSO); higher = stronger H1.0 induction, active = 140 or more
Summary of the method: as §1
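Wherever H1.0 immunofluorescence intensity relative to DMSO is given: TDF is a line of transformed human dermal fibroblasts of mesenchymal origin.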
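Wherever cell number relative to DMSO is given: TDF denotes transformed human dermal fibroblasts of mesenchymal origin.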

Row | Compound | cell number (HCC1569 [1]) | cell number (TDF [2]) | H1.0 immunofluorescence intensity (TDF [3]) | H1.0 immunofluorescence intensity (HCC1569 [4])
1 | CC(=O)C(C)=NO [2,3-Butanedione monoxime] | 100 | 95.2 | 106 (inactive) | 115 (inactive)
2 | COc1cc2nc(N3CCN(C(=O)C4COc5ccccc5O4)CC3)nc(N)c2cc1OC.CS(=O)(=O)O (configuration not stated) [Doxazosin mesylate] | 99.9 | 103 | 95.5 (inactive) | 110 (inactive)
3 | COC1C=COC2(C)Oc3c(C)c(O)c4c(c3C2=O)C(=O)C(=CNN2CCN(C)CC2)C(=C4O)NC(=O)C(C)=CC=CC(C)C(O)C(C)C(O)C(C)C(OC(C)=O)C1C (configuration not stated) [Rifampicin] | 104.2 ± 0.92 | 106 ± 1.9 | 94.5 (inactive) | 103 (inactive)
4 | CS(=O)c1ccc(-c2nc(-c3ccc(F)cc3)c(-c3ccncc3)[nH]2)cc1.Cl (configuration not stated) | 88.9 | 99.5 | 94.5 (inactive) | 117 (inactive)
5 | CC(C)(C#N)c1ccc(N2C(=O)OCc3cnc4ccc(-c5cnc6ccccc6c5)cc4c32)cc1 | 59.8 | 44.1 | 101 (inactive) | 206 (active)
6 | CC(C=CC1=C(C)CCCC1(C)C)=CC=CC(C)=CC(=O)Nc1ccc(O)cc1 [Retinoic acid p-hydroxyanilide] | 42.9 | 85.3 | 100 (inactive) | 185 (active)
7 | O=P(O)(O)C(O)(Cc1cccnc1)P(=O)(O)O [Risedronic acid] | 110 | 103 | 100 (inactive) | 99.9 (inactive)
8 | CCC1=CC2CN(C1)Cc1c([nH]c3ccccc13)C(C(=O)OC)(c1cc3c(cc1OC)N(C)C1C(O)(C(=O)OC)C(OC(C)=O)C4(CC)C=CCN5CCC31C54)C2 (configuration not stated) [Vinorelbine] | 56.9 ± 1.3 | 9.75 ± 0.33 | 167 (active) | 153 (active)
9 | NC(=S)NN=Cc1ncccc1N [3-amino-2-pyridinecarbaldehyde thiosemicarbazone] | 77.2 | 41.7 | 113 (inactive) | 99.1 (inactive)
10 | COc1cc(C=CC(=O)CC(=O)C=Cc2ccc(O)c(OC)c2)ccc1O [Curcumin] | 71.3 | 62.7 | 106 (inactive) | 139 (inactive)
11 | CCN(CC)CCNC(=O)c1ccc(N)cc1.Cl [Procainamide.HCl] | 108 | 101 | 91.2 (inactive) | 101 (inactive)
12 | Cc1cc(C)c(C=C2C(=O)Nc3ccccc32)[nH]1 [VEGF Receptor 2 Kinase Inhibitor III] | 100 | 105 | 91.1 (inactive) | 108 (inactive)
13 | CC(OC(=O)c1ccc(F)cc1F)C(=O)N(C)C1CCS(=O)(=O)C1 (configuration not stated) [Cdk2/9 Inhibitor] | 48.9 | 29.1 | 110 (inactive) | 139 (inactive)
14 | O=C1NC(c2cccc([N+](=O)[O-])c2)=CCN1c1ccccc1O | 104 | 104 | 95.6 (inactive) | 94.9 (inactive)
15 | CCCC1OC2CC3C4CCC5=CC(=O)C=CC5(C)C4C(O)CC3(C)C2(C(=O)CO)O1 (configuration not stated) [Budesonide] | 97.2 | 94.1 | 82 (inactive) | 96.4 (inactive)
16 | O=c1[nH]c2cc([N+](=O)[O-])c([N+](=O)[O-])cc2[nH]c1=O | 105 | 111 | 91.9 (inactive) | 91.4 (inactive)
17 | CC1CCC2C(C)C(OC(=O)CCC(=O)O)OC3OC4(C)CCC1C32OO4 (configuration not stated) [Artesunate] | 87.2 ± 1.8 | 88.2 ± 5.5 | 99.1 (inactive) | 124 (inactive)
18 | C=CCCCCCCCCCCC(=O)O [12-Tridecenoic acid] | 99.7 | 91.7 | 106 (inactive) | 98.7 (inactive)
19 | Cl.Nc1c2c(nc3ccccc13)CCCC2 [9-Amino-1,2,3,4-tetrahydroacridine hydrochloride] | 105 | 103 | 94.8 (inactive) | 94.2 (inactive)
20 | CNC1(C)C2CCC(C2)C1(C)C.Cl (configuration not stated) [Mecamylamine hydrochloride] | 106 | 108 | 94.1 (inactive) | 93.5 (inactive)
21 | N=C(N)N1CCc2ccccc2C1 [Debrisoquin] | 103 | 102 | 96 (inactive) | 96.4 (inactive)
22 | CC(Cc1ccc(O)c(O)c1)(NN)C(=O)O (stereo not drawn) [S-(-)-Carbidopa] | 106 | 112 | 91.7 (inactive) | 90 (inactive)
23 | O=C(O)CCCCCCCC(=O)O [Azelaic acid] | 102 | 101 | 98.2 (inactive) | 89.8 (inactive)
24 | C=CC[N+]1(C2CC3C4CCC5CC(O)C(N6CCOCC6)CC5(C)C4CCC3(C)C2OC(C)=O)CCCC1.[Br-] (configuration not stated) [Rocuronium bromide] | 107 | 104 | 99.6 (inactive) | 99.4 (inactive)

Row | Compound | cell number (HCC1569 [1]) | cell number (TDF [2]) | H1.0 immunofluorescence intensity (TDF [3]) | H1.0 immunofluorescence intensity (HCC1569 [4])
25 | COc1ccc(-c2ccc3cc(C(=O)O)ccc3c2)cc1C12CC3CC(CC(C3)C1)C2 [Adapalene] | 85.4 | 88.7 | 99.5 (inactive) | 102 (inactive)
26 | C[N+](C)(C)C(Cc1c[nH]c(=S)[nH]1)C(=O)[O-] (configuration not stated) [Ergothioneine] | 100 | 103 | 101 (inactive) | 99.9 (inactive)
27 | CCCCCCCCCCCCCCCCOP(=O)([O-])OCC[N+](C)(C)C [Miltefosine] | 97.1 | 109 | 92.7 (inactive) | 113 (inactive)
28 | CC(=O)SCC(Cc1ccccc1)C(=O)NCC(=O)OCc1ccccc1 (configuration not stated) [Racecadotril] | 103 | 117 | 91.5 (inactive) | 104 (inactive)
29 | CCCOC(=O)c1c(-c2ccccc2)nc(CC)c(C(=O)SCC)c1CCC | 102 | 90.7 | 93.7 (inactive) | 96.3 (inactive)
30 | CC(=O)OCC=C(C)C=CC=C(C)C=CC1=C(C)CCCC1(C)C [Vitamin A acetate] | 98.7 | 107 | 91.8 (inactive) | 119 (inactive)
31 | COc1ccc(-c2cc(=S)ss2)cc1 [Anethole-trithione] | 102 | 92.7 | 96.7 (inactive) | 103 (inactive)
32 | CC(=O)N[C@@H](CS)C(=O)O [N-Acetyl-L-Cysteine] | 98.1 | 115 | 109 (inactive) | 118 (inactive)
33 | Nc1ccc(N2C(=O)c3ccccc3C2=O)c(Cl)c1 [N-(4-Amino-2-chlorophenyl)phthalimide] | 103 | 107 | 94.3 (inactive) | 100 (inactive)
34 | Cl.Clc1cccc(Cl)c1NC1=NCCN1 [Clonidine.HCl] | 103 | 100 | 84.7 (inactive) | 101 (inactive)
35 | NC1CCN(c2c(F)cc3c(=O)c(C(=O)O)cn(C4CC4)c3c2Cl)C1 (configuration not stated) [Clinafloxacin] | 103 | 101 | 94.3 (inactive) | 107 (inactive)
36 | CCC1(O)CC2CN(CCc3c([nH]c4ccccc34)C(C(=O)OC)(c3cc4c(cc3OC)N(C)C3C(O)(C(=O)OC)C(OC(C)=O)C5(CC)C=CCN6CCC43C65)C2)C1.O=S(=O)(O)O (configuration not stated) [Vinblastine sulfate] | 53.3 | 11.2 | 156 (active) | 131 (inactive)
37 | Cl.NNc1nncc2ccccc12 [Hydralazine hydrochloride] | 101 | 107 | 93.2 (inactive) | 92 (inactive)
38 | CC1OC(OCC2OC(Oc3c(-c4ccc(O)c(O)c4)oc4cc(O)cc(O)c4c3=O)C(O)C(O)C2O)C(O)C(O)C1O (configuration not stated) [Rutin] | 107 | 102 | 91.6 (inactive) | 88 (inactive)
39 | CC(C)=CCCC(C)=CCCC(C)=CCSc1ccccc1C(=O)O [Farnesylthiosalicylic acid] | 93.9 | 99.9 | 90.7 (inactive) | 94.5 (inactive)
40 | COC(C(=O)C(O)C(C)O)C1Cc2cc3cc(OC4CC(OC5CC(O)C(O)C(C)O5)C(O)C(C)O4)c(C)c(O)c3c(O)c2C(=O)C1OC1CC(OC2CC(OC3CC(C)(O)C(O)C(C)O3)C(O)C(C)O2)C(O)C(C)O1 (configuration not stated) [Mithramycin A] | 68.7 | 29.9 | 109 (inactive) | 112 (inactive)
41 | O=c1cc(-c2ccccc2)oc2cc(O)c(O)cc12 [6,7-Dihydroxyflavone] | 102 | 96.3 | 98.5 (inactive) | 101 (inactive)
42 | O=C(Nc1cccc(-c2ccccc2)c1)OC1CCCCC1 [cyclohexyl [1,1'-biphenyl]-3-ylcarbamate] | 105 | 94.2 | 93.4 (inactive) | 88.6 (inactive)
43 | CCN(CC)CC(=O)Nc1c(C)cccc1C.Cl [Lidocaine hydrochloride] | 97.3 | 101 | 89 (inactive) | 94.4 (inactive)
44 | CC1(C2CCCC2)Cc2cc(OCC(=O)O)c(Cl)c(Cl)c2C1=O (configuration not stated) | 103 | 107 | 91.9 (inactive) | 84.5 (inactive)
45 | O=c1c(O)c(-c2cc(O)c(O)c(O)c2)oc2cc(O)ccc12 [Robinetine] | 99 | 105 | 98.3 (inactive) | 90.7 (inactive)
46 | CCC(=O)OC(OP(=O)(CCCCc1ccccc1)CC(=O)N1CC(C2CCCCC2)CC1C(=O)O)C(C)C (configuration not stated) [Fosinopril] | 99.8 | 86 | 96 (inactive) | 101 (inactive)
47 | CCCCCCCCCCCCCCCCOCC(COP(=O)([O-])OCC[N+](C)(C)C)OC(=O)NC (configuration not stated) | 103 | 95.7 | 95.7 (inactive) | 101 (inactive)
48 | O=C(C=Cc1ccc(O)cc1)CC(=O)C=Cc1ccc(O)cc1 [bis-demethoxycurcumin] | 82.7 | 98.6 | 92.7 (inactive) | 104 (inactive)
